A selection: hits, their analogues and other compounds. The true share with any hit is near 4.5%.
GRK2 aptamer HTS: compounds blocking aptamer binding on GRK2 – biochemical, human GRK2, bead flow cytometry, HTS, primary screen. FAM-aptamer displacement from GRK2. inhibition of aptamer binding, % at 10 µM. actives 0.59% (n = 330,000). AID 488847, 2010;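 active = inhibition of aptamer binding above 40%, roughly 3 SD of noise, on plates passing a quality check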;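 also: median bead fluorescence of bound FAM aptamer so fluorescent compounds give negative values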
Rce1 inhib: yeast Rce1p protease inhibitors, primary screen, biochemical, fluorescence, cell-free homogeneous. yeast membranes, quenched prenylated peptide cleavage fluorescence. actives 0.27% (n = 290,000). CAAX prenyl protease 2 (Saccharomyces cerevisiae (strain ATCC 204508 / S288c)), Q03530. calls only;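 active = fall in fluorescence gain of 50% or more versus controls, with final raw signal at or below 3038400; inconclusive = same 50% fall but final raw signal above 3038400; inactive = fall in fluorescence gain under 50%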;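 also: plate controls were neutral control wells for no effect and wells lacking membranes for full effect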
Rtt109 HAT inh: inhibitors of C. albicans Rtt109/Vps75 HAT, primary screen, biochemical, ThioGlo CoA-SH fluorescence, plate reader; Histone acetyltransferase RTT109 (Candida albicans (strain SC5314 / ATCC MYA-2876)), …; purified Rtt109/Vps75, 4 h; inhibition, % at 34.9 µM; actives 0.16% (n = 330,000);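 active = inhibition of at least 50% in every replicate; inconclusive = best replicate reaches 50% inhibition but some replicates fall short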
Target sequence (Q5AAJ8 whole entry, looked up): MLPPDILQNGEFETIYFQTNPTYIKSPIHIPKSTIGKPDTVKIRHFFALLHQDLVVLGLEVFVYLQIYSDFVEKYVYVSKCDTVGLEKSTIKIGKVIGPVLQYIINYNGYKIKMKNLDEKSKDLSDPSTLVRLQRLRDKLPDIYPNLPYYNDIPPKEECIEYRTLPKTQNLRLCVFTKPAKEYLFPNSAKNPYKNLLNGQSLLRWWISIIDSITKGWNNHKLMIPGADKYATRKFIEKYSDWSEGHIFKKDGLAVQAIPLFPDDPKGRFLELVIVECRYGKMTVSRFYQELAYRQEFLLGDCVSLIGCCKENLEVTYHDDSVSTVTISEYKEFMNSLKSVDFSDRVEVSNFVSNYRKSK
ALR inh: inhibitors of human ALR sulfhydryl oxidase, primary screen, biochemical, H2O2 detection, HRP-luminol luminescence, single point | FAD-linked sulfhydryl oxidase ALR (Homo sapiens), P55789 | purified ALR, DTT oxidation | inhibition, % (concentration not given with the values) | actives 3.8% (n = 290,000) | AID 485317, 2010;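 active = mean replicate inhibition above about 79%, with every replicate also reaching it, limit read from the data; inconclusive = only one of the two criteria met; inactive = mean below limit and not every replicate reaching it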
Target sequence (P55789 whole entry, looked up): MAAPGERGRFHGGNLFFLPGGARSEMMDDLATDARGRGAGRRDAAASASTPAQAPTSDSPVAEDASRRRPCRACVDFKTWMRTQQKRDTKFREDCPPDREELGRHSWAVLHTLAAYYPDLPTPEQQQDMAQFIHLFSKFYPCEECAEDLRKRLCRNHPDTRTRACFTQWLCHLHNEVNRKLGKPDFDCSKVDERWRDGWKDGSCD
HDAC3 inh: HDAC3 deacetylase inhibitors, primary screen, biochemical, fluorescence, cell-free homogeneous; inhibition, % at 8.3 µM; actives 0.15% (n = 320,000); recombinant HDAC3, fluorogenic peptide/trypsin coupled; Histone deacetylase 3 (Homo sapiens), O15379; in the data active = inhibition above about 26%, passing the limit was not always enough; inconclusive = no clear call, values can overlap the other calls
Efflux pump inh: inhibitors of Candida efflux pumps in yeast, primary screen, S. cerevisiae, Nile Red, multiplex. S. cerevisiae Candida pump triplex. inhibition, % at 10 µM. actives 0.44% (n = 330,000);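 active = plate passing quality check with inhibition over a set limit, or well fluorescence over plate mean plus 4 SD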;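 also: Nile Red retained in pooled yeast measured as flow cytometry median fluorescence; 0% = buffer negative control and 100% = Enniatin B positive control; higher means more Nile Red kept so more efflux inhibition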
* hit, by the source's call; i = inactive; ? = inconclusive; . = no result shown; + = active, no number; ! = not confirmed by another sample.

SMILES | GRK2 aptamer HTS | Rce1 inhib | Rtt109 HAT inh | ALR inh | HDAC3 inh | Efflux pump inh
COc1ccc(NC(=O)CSCc2ccc(C#N)cc2)c(OC)c1 | 1.0 | i | -4.3 | 98.2* | 2.6 | 0.1
Cc1ccc(NC(=O)CCN2C(=O)OC(C)(C)C2(C)O)cc1 (stereo not drawn) | 0.0 | i | -2.6 | -2.1 | 2.9 | -0.1
COc1cccc2c(SCC(=O)N/N=C/c3ccc(O)c(O)c3)cc(C)nc12 | 0.0 | . | 0.8 | 99.6* | 7.0 | 0.0
N#C/C(=C\c1cccc(OCC(=O)O)c1)c1nc2ccccc2[nH]1 | 0.0 | i | -1.7 | 97.9* | -7.0 | -0.2
CCn1c(CSc2nc3ccccc3[nH]2)nc2cc(C(=O)O)ccc21 | 4.0 | i | -60.0 | 58.2 | 4.0 | -0.1
COc1cc(NS(=O)(=O)c2ccc(NC(=S)Nc3ccccc3)cc2)nc(OC)n1 | 0.0 | i | -5.5 | . | 0.0 | 2.6
CCC(=O)Oc1ccc(C/C(=N\O)c2ccc(O)cc2O)o1 | 4.0 | i | 5.5 | 97.9* | ? | -0.1
CS(=O)(=O)c1ccc(C(=O)OCC(=O)N(CCc2ccccc2)Cc2ccccc2)cc1 | 1.0 | + | -0.3 | -4.6 | 12.6 | 0.1
O=C(COC(=O)C1CCN(c2ccc(C(F)(F)F)cn2)CC1)NCc1ccccc1 | 2.0 | . | 10.5 | 3.8 | -0.4 | -0.1
O=c1ccn(Cc2ccccc2)c2ccccc12 | 0.0 | i | 0.3 | . | 6.4 | 0.0
CC(=O)Nc1ccc(-c2nc3cc(Cl)ccc3o2)cc1 | 1.0 | i | 4.9 | 12.1 | -6.8 | 0.0
Cc1ccc(C(=O)CCc2ccc(N)cc2)cc1 | 2.0 | i | 3.7 | 99.1* | 8.4 | -0.2
CCOC(=O)N1CCN(Cc2nc(N)nc(Nc3ccc(Cl)cc3)n2)CC1 | 0.0 | i | 4.2 | 15.0 | 9.4 | -0.1
CC(C)[C@H](NC(=O)[C@H](CCCN=C(N)N)NC(=O)NC(Cc1ccccc1)C(=O)O)C(=O)NC(C=O)CCCN=C(N)N (stereo partly drawn) | 2.0 | i | -0.9 | 3.2 | 83.8* | 0.0
CC(=O)Nc1c(C(=O)O)[nH]c2ccccc12 | 3.0 | i | -12.7 | 7.4 | 0.1 | 0.0
CCC(c1nnnn1C1CCCC1)N1CCN(c2cccc(OC)c2)CC1 (stereo not drawn) | 0.0 | i | -10.9 | 98.0* | -6.3 | 0.4
CS(=O)(=O)N(Cc1ccccc1)c1ccc(C(=O)Nc2ccccc2Sc2ccccc2)cc1 | 4.0 | i | 3.5 | 6.2 | 9.9 | -0.2
CCN1CCCc2cc(CN(CCN3CCOCC3)C(=S)Nc3cccc(OC)c3)ccc21 | 2.0 | i | -1.6 | 86.9* | 0.1 | -0.1
Nc1ccc(CCc2ccc(N)cc2)cc1 | 0.0 | i | -5.2 | 85.4* | -1.6 | 0.0
Cc1ccc2nc(-c3ccc(Br)o3)oc(=O)c2c1 | 4.0 | i | -15.1 | 88.9* | 4.2 | -0.1
COc1cc(/C=C(\CC(=O)O)c2nc3ccccc3s2)cc(OC)c1O | 1.0 | i | 5.8 | 99.5* | 4.9 | 0.5
O=C(Nc1ccccc1Br)c1cc(=O)c2ccccc2o1 | 0.0 | i | 1.7 | . | -2.1 | -0.1
Cn1c(CCCNC(=O)c2ccco2)nc2ccccc21 | . | . | -0.3 | . | . | .
CC(C)(C)n1nnnc1C(c1ccncc1)N1CCN(c2ccc(O)cc2)CC1 (stereo not drawn) | 3.0 | i | 1.5 | 98.5* | -2.2 | 0.0
CC(=O)Nc1ccc(NC(=O)Cc2sc(-c3cccnc3)nc2-c2ccc(C)cc2)cc1 | 1.0 | i | -4.7 | -7.3 | 5.5 | 0.0
SMILES | GRK2 aptamer HTS | Rce1 inhib | Rtt109 HAT inh | ALR inh | HDAC3 inh | Efflux pump inh
CC(=O)N1CCN=C1SCc1ccc(Cl)cc1 | 0.0 | i | 13.4 | 98.2* | 6.4 | 0.2
CCOc1ccc(N(C)c2ccc(/C=C3/SC(=S)NC3=O)cc2)cc1 | 0.0 | i | -2.7 | -1.5 | 1.5 | 0.1
Oc1ccc(N2CCN(C(c3cccs3)c3nnnn3CCc3ccccc3)CC2)cc1 (stereo not drawn) | 0.0 | i | 15.4 | 95.8* | 19.1 | 0.0
Cc1ccc(-c2csc3ncn(C(C)C(=O)O)c(=O)c23)cc1 (stereo not drawn) | 2.0 | i | 4.7 | -0.4 | 0.3 | 0.0
CCOc1cc(/C=C/C(=O)N(CC)CC(=O)NCc2cccs2)cc(Cl)c1OC | 1.0 | i | -1.9 | -22.7 | -0.1 | -0.2
CC(C)(C)n1nnnc1C(c1cccnc1)N1CCOCC1 (stereo not drawn) | 0.0 | i | -1.4 | . | 2.9 | 0.1
COc1cccc(/C=C2\SC(=S)N(C(C)C(=O)NC3C=CS(=O)(=O)C3)C2=O)c1 (stereo not drawn) | 2.0 | i | 154.1* | 61.6 | -4.0 | 0.3
CCOC(=S)SCC(=O)Nc1nc(-c2ccc(Br)cc2)cs1 | 2.0 | i | 3.4 | 98.6* | 3.7 | 0.1
COc1ccc(-c2nnc(SCC(=O)NC(=O)Cc3ccccc3)n2C)cc1 | 1.0 | . | -3.7 | 4.1 | -3.8 | 0.1
CN(C)C(=O)c1ccc(NC(=O)c2cccc(S(=O)(=O)N3CCCc4ccccc43)c2)cc1 | 2.0 | i | 10.7 | 98.4* | -8.6 | -0.1
COc1ccc(-c2cc(C(F)F)n3ncc(C(=O)n4ccnc4C)c3n2)cc1 | 0.0 | i | -80.5 | 98.8* | -6.1 | -0.3
Cc1cc(C)c(NC(=S)N(C)C)c(C)c1 | 0.0 | i | -3.6 | 0.2 | 0.9 | 0.0
CC1CN(C(=O)N2c3ccccc3Sc3ccccc32)CC(C)O1 (stereo not drawn) | 2.0 | i | 2.0 | 98.9* | -1.6 | 0.0
CCN(CC)c1ccc(SS(=O)(=O)O)cc1 | 0.0 | i | 1.4 | 99.2*! | 3.2 | 0.1
CCCCCCCCN1[C@@H](CC(=O)O)c2ccc(C(F)(F)F)cc2S1(=O)=O | 0.0 | i | 9.5 | 97.4* | 8.8 | -0.1
Nc1ccc(NS(=O)(=O)c2ccccc2)cc1 | 0.0 | i | . | 99.8* | . | 0.0
Cc1cc(=O)n(C)c(=O)n1CCCCCN1CCCC1 | 0.0 | i | 8.5 | 99.5* | -6.8 | 0.0
CC(=O)N1CCN=C1SCc1ccccc1 | 0.0 | i | -16.4 | 2.9 | 0.3 | 0.0
Nc1n[nH]c(N)c1N=Nc1ccc(F)cc1 | 2.0 | i | -3.4 | 86.3* | 0.8 | -0.2
COc1ccc(/C=N/N=C2\CC3CCC2(C)C3(C)C)cc1O (stereo not drawn) | 0.0 | . | -4.3 | 65.8 | 2.6 | 0.1
COc1ccc(-c2nc(NC(=O)Cn3cnnn3)sc2C)cc1 | 0.0 | i | -3.3 | . | 1.6 | 0.0
